Screening data as filed in PubChem BioAssay.
PPARg SRC-1 ag: agonists of human PPARgamma SRC-1 coactivator recruitment; PPARgamma-SRC-1 coactivator recruitment biochemical assay; activation, % at 8 µM; 0.41% of 200,000 active; in the data active = activation above about 19%;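 note: 0% = DMSO and 100% = reference agonist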
Target sequence (P37231 whole entry, looked up): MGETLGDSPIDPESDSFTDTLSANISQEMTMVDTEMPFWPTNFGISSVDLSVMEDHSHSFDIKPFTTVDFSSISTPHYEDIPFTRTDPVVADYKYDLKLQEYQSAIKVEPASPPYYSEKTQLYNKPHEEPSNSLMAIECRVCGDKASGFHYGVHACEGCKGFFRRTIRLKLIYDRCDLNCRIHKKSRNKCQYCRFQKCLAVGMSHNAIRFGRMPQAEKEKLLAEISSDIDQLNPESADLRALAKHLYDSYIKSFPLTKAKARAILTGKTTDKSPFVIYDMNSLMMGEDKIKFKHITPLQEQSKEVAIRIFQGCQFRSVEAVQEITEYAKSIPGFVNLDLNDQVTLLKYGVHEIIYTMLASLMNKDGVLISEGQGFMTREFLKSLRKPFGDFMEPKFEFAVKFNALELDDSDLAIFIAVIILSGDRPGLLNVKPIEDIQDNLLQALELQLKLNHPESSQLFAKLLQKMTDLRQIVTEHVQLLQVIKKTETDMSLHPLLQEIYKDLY
SRC3 TRFRET art: counter-screen for PPARgamma SRC-3 recruitment agonists: TR-FRET artefact; PPARgamma/SRC-3 format; hits give high values; TR-FRET ratio at 8 µM; 0.39% of 99,000 active; in the data active = TR-FRET ratio above about 2000
SRC1 TRFRET art: flags TR-FRET format artefacts in PPARgamma SRC-1 recruitment agonist screen; TR-FRET detection artefact counter-screen, emission ratio; hits give high values; TR-FRET ratio at 8 µM; 0.34% of 99,000 active; AID 1051; in the data active = TR-FRET ratio above about 2300
PPARg SRC-2 ag: PPARgamma-driven SRC-2 recruitment agonism; P37231; activation, % at 8 µM; PPARgamma LBD-SRC-2 recruitment, biochemical; AID 1032; 0.34% of 200,000 active;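 note: 0% = vehicle and 100% = reference agonist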
PPARg SRC-3 ag: promotes SRC-3 coactivator recruitment by human PPARgamma | activation, % at 8 µM | P37231 | biochemical PPARgamma/SRC-3 coactivator recruitment assay | 0.26% of 200,000 active; in the data active = activation above about 23%;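 note: 0% = DMSO and 100% = reference agonist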
SRC2 TRFRET art: flags TR-FRET format artefacts in PPARgamma SRC-2 recruitment agonist screen; TR-FRET artefact counter-screen; hits give high values; TR-FRET ratio at 8 µM; 0.4% of 200,000 active; in the data active = TR-FRET ratio above about 2000
PPARg SRC2 conf: human PPARgamma SRC-2 recruitment agonism, confirmation; shares compounds with PPARg SRC-3 ag; 52% of 790 active; biochemical SRC-2 recruitment by PPARgamma; activation, % at 8 µM;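 note: 0% = vehicle alone and 100% = reference agonist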
PPARg SRC1 conf: human PPARgamma SRC-1 recruitment agonism, confirmation | shares compounds with PPARg SRC-3 ag | PPARgamma–SRC-1 coactivator recruitment biochemical assay | activation, % at 8 µM | 43% of 790 active; in the data active = activation above about 20%;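 note: 0% = vehicle wells and 100% = reference agonist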
PPARg SRC3 ag: confirmation of agonists of SRC-3 recruitment by human PPARgamma; 29% of 790 active; shares compounds with PPARg SRC-3 ag; activation, % at 8 µM; AID 1301; biochemical PPARgamma-SRC-3 coactivator recruitment, agonist mode; in the data active = activation above about 24%;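 note: 0% = vehicle wells and 100% = reference agonist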
An asterisk follows results filed as active; . = no result shown. Rows were chosen to be rich in hits. Some 0.9% of all compounds tested hit in one or more screens of this group. Cut-off read from the data, not from the text of the source, unless noted: active = activation above about 22%; inactive = the rest.

SMILES	PPARg SRC-1 ag	SRC3 TRFRET art	SRC1 TRFRET art	PPARg SRC-2 ag	PPARg SRC-3 ag	SRC2 TRFRET art	PPARg SRC2 conf	PPARg SRC1 conf	PPARg SRC3 ag
O=C(CS(=O)(=O)c1c[nH]c2ccccc12)N1CCCCCC1	-4.0	1674	1670	-2.5	3.4	1589	.	.	.
CCN(CC)C(=O)c1sc2[nH]c(=S)n(-c3ccccc3)c(=O)c2c1C	12.7	.	.	26.9*	9.4	1795	10.4	7.3	8.2
O=C(CNC(=S)N(Cc1ccccc1Cl)C1CCCC1)NCCN1CCOCC1	9.2	1662	1897	8.3	6.4	1618	.	.	.
COC(=O)c1sc(-c2ccccc2)cc1NC(=O)C1CC1	32.6*	2499*	2544*	30.2*	21.0	2243*	32.0*	21.1*	17.6
CC1CCCC(C)N1/N=C/c1ccc(C#N)cc1 (stereo not given)	-1.6	1653	1814	7.4	4.1	1499	.	.	.
O=C(CSc1nc2scc(-c3ccco3)c2c(=O)n1-c1ccccc1)N1CCOCC1	22.6*	.	.	34.9*	36.7*	2021*	26.0*	21.3*	19.0
O=C(Nc1ccc(F)cc1F)c1csc(-c2ccncc2)n1	4.0	1707	1880	2.1	3.6	1625	.	.	.
CCC(=O)Nc1cccc(-c2nc3ccccc3c(=O)o2)c1	18.8*	.	.	-12.7	18.3	1739	4.5	13.8	14.9
S=c1[nH]nc(-c2ccccn2)n1/N=C/c1ccc(-c2ccccc2Br)o1	69.1*	4805*	5322*	129.3*	69.2*	4475*	82.1*	60.3*	52.8*
Clc1ccc2nc(-c3ccc4c(c3)OCO4)cn2c1	1.0	1526	1809	2.4	3.6	1519	.	.	.
Cn1c(-c2sc3cc(C(F)(F)F)cnc3c2-c2cccnc2)n[nH]c1=S	18.8*	.	.	18.8	29.6*	1633	71.8*	56.9*	44.0*
CC1(c2cccs2)CC(c2cccs2)=C(C#N)C(=O)N1 (stereo not given)	-5.2	.	.	-1.4	7.6	1513	.	.	.
CCOc1ccc(CCNC(=O)CSc2nnnn2C)cc1OCC	3.7	1401	1724	-5.8	1.6	1549	.	.	.
CCOC(=O)c1c(C)[nH]sc1=S	40.5*	.	.	58.4*	70.3*	2727*	33.4*	20.6*	24.9*
COc1ccc(-n2ncc3c(N4CCN(Cc5ccccc5)CC4)ncnc32)cc1	7.6	1502	1881	8.5	4.7	1693	.	.	.
Cc1cccc(NC(=O)CNC(=O)COc2ccc(-c3ccc(C#N)cc3)cc2)c1C	26.7*	1717	2605*	11.9	7.5	1521	8.4	7.9	5.0
COc1ccc(NC(=O)COC(=O)c2cccc(S(=O)(=O)N(C)C)c2)cc1	24.1*	1754	2141	-2.9	1.5	1513	.	.	.
CCN1/C(=C/C=C/c2oc3ccc(-c4ccccc4)cc3[n+]2CC)Oc2ccc(-c3ccccc3)cc21	9.7	1891	1825	3.2	5.2	1917	.	.	.
Cc1ccc(/C=[N+](\[O-])c2ccc(N(C)C)cc2)c2nsnc12	26.6*	1884	2222	9.5	11.5	1862	16.5	12.1	8.2
COC(=O)c1sc(N2C(=O)c3oc4ccccc4c(=O)c3C2c2cccs2)nc1C (stereo not given)	-5.8	.	.	-1.8	-2.2	1363	.	.	.
CCn1c(SCC(=O)OC)nnc1-c1ccncc1	-2.6	.	.	1.9	3.0	1400	.	.	.
COCCCn1c(=S)[nH]c2sc3c(c2c1=O)CCCS3	43.1*	2497*	3194*	44.3*	35.7*	2732*	56.7*	39.9*	38.4*
CCOc1ccc(NC(=O)Nc2cc(-c3ccccc3)sc2C(=O)OC)cc1	4.9	1594	1837	1.4	-0.7	1494	.	.	.
COc1ccc(-c2oc3ncn4nc(COc5ccccc5)nc4c3c2-c2ccc(OC)cc2)cc1	0.3	.	.	4.5	-1.1	1710	.	.	.
O=[N+]([O-])c1cc(Cc2ccccc2)cc(C=Nc2ccc(N3CCOCC3)cc2)c1O	50.6*	2652*	3128*	65.0*	39.2*	2504*	21.6	17.4	16.6
SMILES	PPARg SRC-1 ag	SRC3 TRFRET art	SRC1 TRFRET art	PPARg SRC-2 ag	PPARg SRC-3 ag	SRC2 TRFRET art	PPARg SRC2 conf	PPARg SRC1 conf	PPARg SRC3 ag
O=C1c2ccccc2C(=O)N1c1cccc(-c2csc(Nc3ccc4c(c3)OCO4)n2)c1	18.8	1746	2024	25.6*	12.4	1630	13.8	12.3	8.3
Cc1ccc2nc(N3C(=O)C(O)=C(C(=O)c4cc5ccccc5o4)C3c3cccs3)sc2c1 (stereo not given)	29.6*	.	.	13.7	30.2*	1932	7.1	2.3	1.8
Cc1ccc(C2C(C(=O)c3ccco3)=C(O)C(=O)N2c2nnc(C)s2)cc1 (stereo not given)	24.1*	.	.	19.9	33.7*	1957	13.9	12.1	10.3
COC(=O)c1ccccc1NC(=O)c1cn(-c2ccc(C)c(C)c2)c(=O)c2ccccc12	1.3	1579	1931	3.1	9.3	1685	.	.	.
O=C(CSc1ncnc2c1oc1ccccc12)Nc1cccc(Cl)c1	11.1	.	.	25.2*	33.1*	1548	27.3*	21.9*	18.5
CC(C)Sc1ncnc2c1oc1ccccc12	36.4*	.	.	33.2*	38.4*	1948	45.1*	32.9*	29.8*
Cc1ccc(C2C(C#N)=C(N)SC(N)=C2C#N)cc1	9.2	.	.	4.5	10.0	1666	.	.	.
CCn1ccnc1CN(C)C(=O)CCc1nnc(CCCc2ccccc2)o1	7.2	1717	1796	11.6	3.6	1640	.	.	.
Cc1ccc(/C=C/C(=O)Nc2ccc(N(C)C)cc2)o1	25.4*	1522	2095	24.8*	15.1	1841	9.2	5.7	3.5
CCC1CCCCN1C(=O)CSc1nnc(-c2ccc(OC)cc2)o1 (stereo not given)	-1.9	.	.	5.2	15.4	1364	.	.	.
COc1cccc(OC)c1-c1nn2c(-c3cc(-c4ccccc4)n[nH]3)nnc2s1	19.6*	.	.	8.6	8.0	1895	.	.	.
CC(Nc1ccc(Br)cn1)c1cc(Cl)ccc1O (stereo not given)	77.9*	.	.	36.6*	51.8*	1617	32.9*	50.8*	41.1*
COc1ccccc1Cn1c(=O)c2ccccc2n2c(Sc3ncnc4sccc34)nnc12	25.9*	.	.	7.9	29.4*	3587*	8.7	8.9	5.6
Cc1cc(-c2sccc2Br)nc(-n2cccc2)n1	22.1*	2170*	2236	10.6	9.6	1890	18.1	14.2	12.9
COC(=O)c1ccc(C2C(C(=O)c3cc4ccccc4o3)=C(O)C(=O)N2CCCN(C)C)cc1 (stereo not given)	22.4*	.	.	17.7	28.6*	1943	25.1*	22.1*	18.9
COc1ccc(NS(=O)(=O)c2ccc(N3CCOCC3)c(NC(=O)c3ccc(OC)cc3)c2)cc1	7.1	1564	1747	-1.4	0.5	1682	.	.	.
